High-throughput results: PubChem BioAssay, The Scripps Research Institute Molecular Screening Center
LYPLA2 counter: LYPLA2 (human) inhibition in PME1 counter-screen. recombinant LYPLA2, FP-Rh probe fluorescence polarization. inhibition, % at 5.9 µM. 320,000 compounds, 0.38% hits. AID 2177;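 active means inhibition above the screen-wide mean plus 3 SD, limit set per campaign, cut at about 26% in these data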;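 further: 0% = LYPLA2 with DMSO and 100% = wells lacking LYPLA2 enzyme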
PAD4 inh: inhibitors of human PAD4; recombinant PAD4, RCA probe fluorescence polarization; inhibition, % at 6.36 µM; Q9UM07; AID 485272; 330,000 compounds, 0.41% hits;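 active means percent inhibition above a cutoff equal to the mean of all tested compounds plus 3 SD, cut at about 15% in these data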;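 further: 0% = PAD4 with RCA probe and DMSO and 100% = probe without PAD4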
PME-1 inh: PME-1 (human) inhibition; Q9Y570; inhibition, % at 5.9 µM; recombinant PME-1, FP-Rh probe fluorescence polarization; AID 2130; 320,000 compounds, 0.53% hits;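 active means inhibition above the campaign mean of all compounds plus 3 SD, cut at about 26% in these data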;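 further: competitive labeling of PME-1 active site by serine hydrolase directed probe; 0% = PME-1 with DMSO and 100% = wells lacking PME-1 enzyme; inhibitors block probe labeling so polarization falls and inhibition rises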
Target sequence (Q9Y570 whole entry, looked up): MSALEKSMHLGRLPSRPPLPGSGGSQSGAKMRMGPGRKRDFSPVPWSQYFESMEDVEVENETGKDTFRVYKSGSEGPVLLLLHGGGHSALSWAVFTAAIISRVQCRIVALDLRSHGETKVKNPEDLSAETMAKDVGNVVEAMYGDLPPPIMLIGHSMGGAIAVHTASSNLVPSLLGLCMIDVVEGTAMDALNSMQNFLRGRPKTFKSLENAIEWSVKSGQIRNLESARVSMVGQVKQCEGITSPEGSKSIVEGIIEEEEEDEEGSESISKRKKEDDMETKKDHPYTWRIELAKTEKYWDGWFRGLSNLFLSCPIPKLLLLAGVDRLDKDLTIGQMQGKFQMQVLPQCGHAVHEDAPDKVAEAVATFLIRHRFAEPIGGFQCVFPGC
Fam108B counter: blocks mouse Fam108B hydrolase in RBBP9 counter-screen. recombinant Fam108B, FP-Rh probe fluorescence polarization. inhibition, % at 9.51 µM. 300,000 compounds, 0.33% hits;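 active means inhibition above the screen mean inhibition plus 3 SD, computed separately per campaign, cut at about 18% in these data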;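 further: inhibitors lower polarization as less probe binds the enzyme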
GSTO1 counter: GSTO1 inhibition, counter-screen for RBBP9 inhibitors. 300,000 compounds, 1.1% hits. inhibition, % at 5.96 µM. P78417. AID 1974. recombinant GSTO1, activity-based probe fluorescence polarization;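 active means inhibition above the campaign mean inhibition plus 3 SD, cut at about 35% in these data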;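 further: 0% = GSTO1-1 with DMSO and 100% = wells lacking GSTO1-1 enzyme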
Target sequence (P78417 whole entry, looked up): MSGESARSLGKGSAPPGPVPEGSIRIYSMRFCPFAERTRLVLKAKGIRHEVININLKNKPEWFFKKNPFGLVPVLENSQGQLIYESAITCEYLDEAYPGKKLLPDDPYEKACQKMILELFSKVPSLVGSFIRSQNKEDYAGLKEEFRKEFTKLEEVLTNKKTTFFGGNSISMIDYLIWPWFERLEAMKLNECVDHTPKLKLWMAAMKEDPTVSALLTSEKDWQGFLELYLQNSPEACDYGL
LYPLA1 inh: blocks human lysophospholipase 1, a PME1 counter-screen | recombinant LYPLA1, FP-Rh probe fluorescence polarization | inhibition, % at 5.9 µM | O75608 | 320,000 compounds, 0.16% hits | AID 2174;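 active means inhibition above the mean of all tested compounds plus 3 SD, set per campaign, cut at about 14% in these data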;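 further: inhibitors block serine hydrolase probe labeling of LYPLA1 so polarization falls; 0% = enzyme with DMSO and 100% = wells lacking LYPLA1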
LYPLA2 conf: LYPLA2 (human) inhibition, confirmation counter-screen | shares compounds with LYPLA2 counter | recombinant LYPLA2, FP-Rh probe fluorescence polarization | inhibition, % at 5.9 µM | 1,100 compounds, 72% hits | AID 2232;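 active means mean inhibition across replicates above the hit cutoff set in the primary screen, cut at about 26% in these data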;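 further: blocked labeling of the enzyme by serine hydrolase FP-Rh probe lowers polarization; 0% = enzyme with DMSO and 100% = wells lacking LYPLA2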
LYPLA2 gel ABPP: inhibitors of human LYPLA2. shares compounds with LYPLA2 counter. rhLYPLA2 in mouse brain proteome, gel ABPP FP-Rh. inhibition, % at 20 µM. 150 compounds, 30% hits. AID 652029;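 active means inhibition of LYPLA2 enzyme probe labeling above about 50%, limit read from the data; inactive means inhibition below that limit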;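 further: loss of FP-Rh probe labeling of the LYPLA2 gel band measured as band density; 0% = DMSO only control band and 100% = blank gel background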
* hit, by the source's call; nt = no result given. Shown are actives, neighbours in structure and some others; about 1.7% of the full set was active somewhere.

SMILES	LYPLA2 counter	PAD4 inh	PME-1 inh	Fam108B counter	GSTO1 counter	LYPLA1 inh	LYPLA2 conf	others
COc1ccccc1-c1nnc(C2CCN(S(=O)(=O)c3ccc([N+](=O)[O-])cc3)CC2)o1	75*	0	2	2	3	2	72*	LYPLA2 gel ABPP=58*
CC(=C/c1ccc(C(C)C)cc1)/C=N/NC(=O)Cn1nnnc1N	40*	-6	-6	-1	19	1	40*
COc1ccc(NC(=O)c2cccc(NC(=O)c3ccccc3)c2)cc1	-6	2	-4	-9	-8	-4	nt
O=C(N/N=C/c1cccnc1)c1ccc(CN2c3cccc4cccc(c34)S2(=O)=O)cc1	-32	-3	-36	-14	-42	-33	nt
Cc1cc(C(=O)OCC(=O)c2cccs2)c2ccccc2n1	31*	-3	2	-3	-2	-2	43*
CN(c1cccc(NC(=O)Nc2cccc(Cl)c2)c1)S(C)(=O)=O	-23	-8	-18	-3	-34	-20	nt
O=C1CCCC(=NNC(=O)c2ccc(CN3c4cccc5cccc(c45)S3(=O)=O)cc2)C1	nt	nt	nt	nt	nt	nt	nt	LYPLA2 gel ABPP=44
O=C(CN1C(=O)NC2(CCCC2)C1=O)Nc1ccc(S(=O)(=O)N2CCOCC2)cc1	30*	-2	4	-7	-3	4	1
CCC(=O)NC(=S)Nc1ccc(NC(=O)c2ccccc2[N+](=O)[O-])cc1	14	-5	-1	7	-5	0	nt
N#Cc1ccc(CN2CCN(CC(=O)NCCc3ccc(Cl)cc3Cl)CC2)cc1	27*	-4	7	6	12	-1	17
CC(C)C(=O)NC(c1ccccc1Cl)c1c(O)ccc2ccccc12 (centres undefined)	-3	-6	12	5	-2	-1	nt
COC(=O)c1cc2c(-c3ccccc3)c(C)c3ccccn3c-2c1C(=O)OC	6	-3	5	6	8	2	nt
O=C(Nc1ccc(S(=O)(=O)N2CCCC2)cc1)c1c(F)cccc1F	28*	-2	7	-2	4	-1	0
COc1ccc(N=C2SC(C(=O)Nc3ccc4c(c3)OCO4)CC(=O)N2C)cc1 (centres undefined)	53*	-5	-2	3	2	-2	39*
CC1(C)CC(=O)CC(=Nc2ccc(C(=O)O)cc2)C1	3	0	-10	3	13	-1	nt
COc1cc(/C=C2\SC(=O)N(CC(=O)Nc3ccccc3F)C2=O)cc(Cl)c1O	51*	3	3	7	-3	1	61*
O=C(O)CN1C(=O)/C(=C\c2cccc(OCc3ccc(Cl)cc3)c2)SC1=S	28*	1	7	-1	9	-3	27*
O=C(Cc1cccs1)Nc1nnc(Cc2ccccc2)s1	-1	-10	-5	7	21	-6	nt
CC(=O)c1ccc(N2CCN(C(=O)CCCn3c(=S)[nH]c4cc5c(cc4c3=O)OCO5)CC2)cc1	52*	-2	-1	1	4	11	51*	LYPLA2 gel ABPP=13
COc1ccc(N2CCN(C(=O)c3ccc(NS(=O)(=O)c4ccccc4)cc3)CC2)cc1	37*	-4	2	1	-17	2	34*
Cc1onc(-c2ccccc2Cl)c1C(=O)Nc1nnc(-c2ccc(F)cc2)s1	53*	2	-11	-4	-5	-3	3
O=C(COC(=O)c1cncc(Br)c1)NCc1ccc(Cl)cc1	27*	-6	-2	-2	2	0	0
O=C1c2c(O)cc(O)cc2O[C@H](c2ccc(O)c(O)c2)[C@@H]1O	29*	1	-5	6	32	-2	39*
COc1ccc(/C(C)=N/OC/C(O)=C(\C#N)c2nc3ccccc3[nH]2)cc1OC	-5	-1	-9	6	20	-3	nt
CCOc1ccc(S(=O)(=O)N2CCCC(C(=O)NCCN3CCOCC3)C2)cc1Cl (centres undefined)	2	-3	-1	-2	6	1	nt
SMILES	LYPLA2 counter	PAD4 inh	PME-1 inh	Fam108B counter	GSTO1 counter	LYPLA1 inh	LYPLA2 conf	others
COc1ccc(N2CCN(CCC(=O)c3ccc4ccccc4c3)CC2)cc1	29*	1	-3	1	-14	8	27*
C=CCNC(=S)N1CCN(c2cc3c(cc2F)c(=O)c(C(=O)O)cn3CC)CC1	3	0	-1	2	6	0	nt
c1ccc(-c2noc(C3CCC3)n2)nc1	-1	-3	4	2	3	2	nt
Cc1ccc(C(=O)N2CCC(C(=O)Nc3cccc([N+](=O)[O-])c3)CC2)cc1	32*	2	0	2	0	6	17
CC(C)(C)c1ccc(C(=O)N2CCC(C(=O)NC3CCCCCC3)CC2)cc1	48*	-2	1	0	-2	0	54*	LYPLA2 gel ABPP=20
O=C(Nc1ccn(C2CC(OC(=O)c3ccccc3)C(CO)O2)c(=O)n1)c1ccccc1 (centres undefined)	26*	2	-3	1	-2	-3	10
Cc1ccc(OCC(=O)c2cc(C)n(C3CC3)c2C)c([N+](=O)[O-])n1	12	-6	-7	2	10	-3	nt
CC(CN1CCCC1)OC(=O)c1ccc(Br)cc1 (centres undefined)	3	-5	-8	-4	3	-1	nt
COc1ccc([C@H]2CC(=O)C=C(c3cccc(C#N)c3)C2)cc1	33*	0	-1	nt	nt	12	26*
COc1ccc(NC(=O)CN(C)C(=O)c2cc3c(s2)CCCCC3)cc1	6	3	1	1	-3	0	nt
Cc1noc(NC(=O)c2cccc(Cl)c2Cl)c1C#N	1	0	-1	1	-13	-4	nt
CC(C)CCN1C(=O)c2ccc(C(=O)Nc3ccccn3)cc2C1=O	16	-5	5	13	-7	2	nt
COc1ccc(CCNC(=O)COc2ccc(-c3ccccc3)cc2)cc1OC	30*	3	-1	7	1	0	31*
C[C@H](CO)N1C[C@H](C)[C@@H](CN(C)C(=O)Nc2ccc3c(c2)OCO3)Oc2c(NC(=O)Nc3ccc4c(c3)OCO4)cccc2C1=O	nt	1	nt	nt	nt	nt	nt
COc1ccc(C(=O)NCC(=O)OCC(=O)Nc2cccc(S(=O)(=O)N3CCCC3)c2)cc1	0	-6	5	-1	6	2	nt
